Data on 6 molecules can be found in PubChem BioAssay (Tox21).

A number with no mark means an inactive call. Inconclusive results are not listed. The source made the active and inactive calls. Unless noted, the call rests on the fitted dose curve.

The nature of assay [1]: Nuclear factor erythroid 2-related factor 2/antioxidant responsive element (Nrf2/ARE) small molecule agonists: qHTS cell viability counter screen in human keratinocytes (AID 1919968; active means well fitted curve in the direction sought with a large enough effect in the repeat runs; an effect the other way counts as inactive or inconclusive; further: nearly all actives have a fitted effect of over 55% in size; further: potency means the concentration at half of the fitted maximal effect). An outline of the steps: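 Viability counter-screen: KeratinoSens reporter cells, DMSO-delivered compounds, 23 h at 37 C, CellTiter-Fluor fluorescence.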
On the technique in general: In qHTS, concentration-response curves come from the screen itself.

Assay [2] is described as follows: Nuclear factor erythroid 2-related factor 2/antioxidant responsive element (Nrf2/ARE) small molecule agonists: luciferase reporter gene qHTS assay in human keratinocytes (AID 1919969). Further: nearly all actives have a fitted effect of over 35% in size. For orientation: A reporter such as luciferase makes a cellular process visible.
For assay [3], the target named is Gonadotropin-releasing hormone receptor (Homo sapiens) (UniProt P30968). As to the kind of experiment: Human gonadotropin-releasing hormone receptor (GnRHR) small molecule agonists, calcium flux assay in GnRHR-HEK293 cells (AID 1920063). Further: nearly all actives have a fitted effect of over 35% in size. Further: potency means the concentration at half of the fitted maximal effect. A digest of the protocol: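 Tox21-format agonist screen using human GnRHR-expressing HEK293 cells and a fluorescent calcium dye; kinetic 3-min fluorescence reading after compound addition, 15-point concentration series run in triplicate.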

The target of assay [4] is KiSS-1 receptor (Homo sapiens) (UniProt Q969F8). As to the kind of experiment: Human kisspeptin (KISS1R) small molecule agonists, calcium flux assay in KISS1R-HEK293 cells (AID 1920064; active means well fitted curve in the direction sought with a large enough effect in the repeat runs; an effect the other way counts as inactive or inconclusive). A digest of the protocol:
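Intracellular calcium mobilization in KISS1R-HEK293 cells was recorded by fluorescence (Ex/Em 480/540) for 3 min following compound addition to cells pre-loaded 1 h with calcium dye.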
(Calcium assays in cells follow changes in intracellular calcium, usually with a dye or a luminescent sensor.)

Assay [5] is described as follows: p53 small molecule agonists, cell-based qHTS assay with human liver microsomes: qHTS cell viability counter screen (AID 1963579). Further: nearly all actives have a fitted effect of over 45% in size. A digest of the protocol: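 Cells carrying the p53 response-element beta-lactamase reporter are treated for 16 h at 37 C with test compounds in the presence of human liver microsomes and NADPH (both 0.5 mg/mL final); ATP-based CellTiter-Glo luminescence then reports viability.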

The nature of assay [6]: p53 small molecule agonists, cell-based qHTS assay with rat liver microsomes: qHTS cell viability counter screen (AID 1963580). Further: nearly all actives have a fitted effect of over 45% in size. An outline of the steps:
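p53RE-bla HCT-116 cells were exposed 16 h at 37 C to compounds with rat liver microsomes (0.5 mg/mL) and NADPH (0.5 mg/mL). Viability was measured in the same wells as ATP content by CellTiter-Glo luminescence.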

The nature of assay [7]: p53 small molecule agonists, cell-based qHTS assay: qHTS cell viability counter screen (AID 1963581). Further: nearly all actives have a fitted effect of over 45% in size. An outline of the steps: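 Compounds are pinned onto HCT-116 p53RE-bla cells and left 16 h at 37 C. Following the reporter FRET read, ATP is quantified by CellTiter-Glo luminescence after 30 min at room temperature.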
Assay [8] is described as follows: p53 small molecule agonists, cell-based qHTS assay (AID 1963582; active means well fitted activation curve with a large enough effect in the signal ratio in the repeat runs, not every such curve was filed as active; the % refers to the signal ratio). A digest of the protocol: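 Agonist activity was scored from beta-lactamase FRET fluorescence in p53RE-bla cells treated 16 h at 37 C with compounds in DMSO, substrate incubation being 2 h at room temperature.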
The target of assay [9] is 5-hydroxytryptamine receptor 2A (Homo sapiens) (UniProt P28223). As to the kind of experiment: 5-hydroxytryptamine receptor 2A (HTR2A) small molecule antagonists, cell-based qHTS assay (AID 1963586). Further: nearly all actives have a fitted effect of over 45% in size. Further: potency means the concentration at half of the fitted maximal effect. A digest of the protocol:
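Antagonist-mode intracellular calcium assay: DOI (4 nM) added after 5 min compound pre-incubation at room temperature to dye-loaded HTR2A-CHO cells. Fluorescence followed for 3 min, sampled every second.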

The target is the same in assay [10]. As to the kind of experiment: 5-hydroxytryptamine receptor 2A (HTR2A) small molecule agonists, cell-based qHTS assay (AID 1963587). Further: nearly all actives have a fitted effect of over 30% in size. Further: potency means the concentration at half of the fitted maximal effect. A digest of the protocol: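 CHO cells stably expressing human HTR2A, plated 18 h, loaded with calcium dye 1 h at 37 C. Agonist mode: compounds added and intracellular calcium fluorescence recorded kinetically for 2 min at 1 sec intervals.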

For assay [11], the target named is Muscarinic acetylcholine receptor M1 (Homo sapiens) (UniProt P11229). As to the kind of experiment: Cholinergic receptor muscarinic 1 (CHRM1) small molecule agonists, cell-based qHTS assay (AID 1963589). Further: nearly all actives have a fitted effect of over 35% in size. A digest of the protocol:
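Stable CHRM1-CHO cells (human receptor) were incubated 18 h, dye-loaded for 1 h at 37 C and exposed to test compounds for agonist activity, with calcium-dependent fluorescence followed kinetically.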

Assay [12] in a line: cAMP Responsive Elements (CRE) small molecule antagonists, cell-based qHTS assay (AID 1963591; active means well fitted inhibition curve with a large enough effect in the signal ratio in the repeat runs, not every such curve was filed as active; the % refers to the signal ratio). A digest of the protocol:
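qHTS in CRE-bla HEK 293T cells: compound in DMSO, then 0.25 uM NKH477 (final), 3 h at 37 °C/5% CO2; beta-lactamase FRET read-out after 2 h substrate incubation.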

Assay [13] concerns the target Beta-2 adrenergic receptor (Homo sapiens) (UniProt P07550). Nature of the assay: Adrenergic beta2 receptor (ADRB2) small molecule antagonists, cell-based qHTS assay (AID 1963592). Further: series mostly up to about 92 µM; nearly all actives have a fitted effect of over 50% in size. An outline of the steps: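 Cells (CHO, stable ADRB2 overexpression) incubated 18-20hr at 37C; compounds added from DMSO; agonist mix (1nM isoproterenol, 100uM IBMX, 25uM Ro-20-1724) added; 0.5hr RT; d2-cAMP and anti-cAMP-cryptate added; 1hr RT; 665/615 nm read.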

The target is the same in assay [14]. As to the kind of experiment: Adrenergic beta2 receptor (ADRB2) small molecule agonists, cell-based qHTS assay (AID 1963593).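 Further: CHO cells stably overexpressing human ADRB2.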 An outline of the steps:
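CHO cells stably over-expressing ADRB2 were plated overnight at 37C, then dosed with compounds plus a stimulation mix containing 100uM IBMX and 25uM Ro-20-1724 for 0.5hr at room temperature. cAMP was measured by HTRF competition, 1hr.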

Assay [15] concerns the target D(2) dopamine receptor (Homo sapiens) (UniProt P14416). As to the kind of experiment: Dopamine D2 receptor (DRD2) small molecule agonists, cell-based qHTS assay (AID 1963594). Further: nearly all actives have a fitted effect of over 35% in size. An outline of the steps:
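HEK293 cells stably expressing human DRD2, pre-treated with PDE inhibitor Ro20-1724 (0.1 mM final) and compound 10 min at room temperature, then stimulated with NKH477 (200nM […]) for 30 min. cAMP read by HTRF (665/620 nm).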

Assay [16] has the same target. As to the kind of experiment: Dopamine D2 receptor (DRD2) small molecule antagonists, cell-based qHTS assay (AID 1963595; active means well fitted inhibition curve with a large enough effect in the signal ratio in the repeat runs, with a control signal flat; the % refers to the signal ratio; further: potency means the concentration at half of the fitted maximal effect). An outline of the steps:
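HEK293 cells stably expressing DRD2 were preincubated with 0.1 mM Ro20-1724, then with compound for 10 min at room temperature. Cells were stimulated with 200 nM NKH477 plus 12 nM quinpirole for 30 min, and cAMP was read by HTRF.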

The target of assay [17] is Muscarinic acetylcholine receptor M1 (Homo sapiens) (UniProt P11229). Nature of the assay: Cholinergic receptor muscarinic 1 (CHRM1) small molecule antagonists, cell-based qHTS assay (AID 1963588). Further: nearly all actives have a fitted effect of over 40% in size. A digest of the protocol: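 CHRM1-CHO calcium-flux assay, antagonist mode. Cells were seeded 18 h, dye-loaded 1 h at 37 C and given compound for 5 min at RT, then acetylcholine was added at 50nM. FDSS fluorescence was read 3 min; 15 concentrations, three runs.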

Assay [18] in a line: cAMP Responsive Elements (CRE) small molecule agonists, cell-based qHTS assay (AID 1963590). A digest of the protocol:
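FRET-based beta-lactamase readout (LiveBLAzer B/G, 2 h RT) quantified CRE activation in HEK 293T CRE-bla cells after 3 h treatment with DMSO-dissolved compounds.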

Assay [19] in a line: G protein-coupled receptor (GPCR) small molecule agonists, calcium flux assay: HEK293 wild type cell line counter screen (AID 1920065). An outline of the steps:
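In this agonist-mode screen, ATP is the positive control and DMSO the vehicle. Cells grow 18 h before a 1 h dye incubation at 37 C; signal is taken at Ex/Em 480/540 over 3 min.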

A short description of assay [20]: p53 small molecule agonists, cell-based qHTS assay with rat liver microsomes (AID 1963578). An outline of the steps:
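Read-out is beta-lactamase reporter fluorescence (LiveBLAzer, 2 h, room temperature, dark) in p53RE-bla cells treated 16 h at 37 C with compound, rat liver microsomes and NADPH, both 0.5 mg/mL final.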

Chain of Beta-2 adrenergic receptor (Homo sapiens) (P07550 whole entry, looked up): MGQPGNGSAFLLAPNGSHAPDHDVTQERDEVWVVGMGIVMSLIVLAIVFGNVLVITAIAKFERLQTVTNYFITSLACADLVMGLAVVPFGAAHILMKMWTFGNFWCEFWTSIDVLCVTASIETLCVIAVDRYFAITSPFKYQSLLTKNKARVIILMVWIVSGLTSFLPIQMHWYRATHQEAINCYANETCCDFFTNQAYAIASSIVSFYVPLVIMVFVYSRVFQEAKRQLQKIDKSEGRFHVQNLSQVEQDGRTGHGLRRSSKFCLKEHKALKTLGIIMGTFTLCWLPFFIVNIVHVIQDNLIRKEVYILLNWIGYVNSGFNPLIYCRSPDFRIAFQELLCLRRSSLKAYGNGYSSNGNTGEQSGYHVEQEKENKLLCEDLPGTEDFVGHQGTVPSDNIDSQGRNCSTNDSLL
Chain of Gonadotropin-releasing hormone receptor (Homo sapiens) (P30968 whole entry, looked up): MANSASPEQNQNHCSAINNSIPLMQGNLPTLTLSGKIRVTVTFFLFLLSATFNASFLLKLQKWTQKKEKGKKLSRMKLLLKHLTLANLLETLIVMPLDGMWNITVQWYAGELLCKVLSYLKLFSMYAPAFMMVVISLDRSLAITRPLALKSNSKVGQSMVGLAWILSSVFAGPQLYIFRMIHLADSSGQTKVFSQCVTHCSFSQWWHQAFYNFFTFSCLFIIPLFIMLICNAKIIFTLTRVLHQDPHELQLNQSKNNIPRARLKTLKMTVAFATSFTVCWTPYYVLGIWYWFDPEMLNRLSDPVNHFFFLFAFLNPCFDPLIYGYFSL
Chain of Muscarinic acetylcholine receptor M1 (Homo sapiens) (P11229 whole entry, looked up): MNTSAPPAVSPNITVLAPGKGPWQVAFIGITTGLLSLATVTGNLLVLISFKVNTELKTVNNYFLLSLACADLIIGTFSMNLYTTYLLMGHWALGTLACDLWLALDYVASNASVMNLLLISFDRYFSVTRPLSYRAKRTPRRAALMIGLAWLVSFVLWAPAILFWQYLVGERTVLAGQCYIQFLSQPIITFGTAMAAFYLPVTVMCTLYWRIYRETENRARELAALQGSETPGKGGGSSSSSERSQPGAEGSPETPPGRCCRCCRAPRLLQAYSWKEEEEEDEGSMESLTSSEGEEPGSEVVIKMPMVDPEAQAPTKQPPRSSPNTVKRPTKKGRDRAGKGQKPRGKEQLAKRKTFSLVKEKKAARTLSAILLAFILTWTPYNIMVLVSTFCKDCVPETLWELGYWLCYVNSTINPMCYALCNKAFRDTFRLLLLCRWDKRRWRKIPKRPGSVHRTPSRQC
Chain of KiSS-1 receptor (Homo sapiens) (Q969F8 whole entry, looked up): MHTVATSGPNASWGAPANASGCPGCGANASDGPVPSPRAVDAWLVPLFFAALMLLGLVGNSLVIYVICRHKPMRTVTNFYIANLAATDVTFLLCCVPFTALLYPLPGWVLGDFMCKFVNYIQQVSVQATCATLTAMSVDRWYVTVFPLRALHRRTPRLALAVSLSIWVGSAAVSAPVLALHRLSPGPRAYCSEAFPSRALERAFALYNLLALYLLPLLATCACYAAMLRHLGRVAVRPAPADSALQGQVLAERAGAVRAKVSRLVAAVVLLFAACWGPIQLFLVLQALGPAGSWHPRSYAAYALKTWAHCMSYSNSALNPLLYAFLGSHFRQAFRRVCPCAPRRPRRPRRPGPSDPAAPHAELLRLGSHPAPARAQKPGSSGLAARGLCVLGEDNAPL
Chain of D(2) dopamine receptor (Homo sapiens) (P14416 whole entry, looked up): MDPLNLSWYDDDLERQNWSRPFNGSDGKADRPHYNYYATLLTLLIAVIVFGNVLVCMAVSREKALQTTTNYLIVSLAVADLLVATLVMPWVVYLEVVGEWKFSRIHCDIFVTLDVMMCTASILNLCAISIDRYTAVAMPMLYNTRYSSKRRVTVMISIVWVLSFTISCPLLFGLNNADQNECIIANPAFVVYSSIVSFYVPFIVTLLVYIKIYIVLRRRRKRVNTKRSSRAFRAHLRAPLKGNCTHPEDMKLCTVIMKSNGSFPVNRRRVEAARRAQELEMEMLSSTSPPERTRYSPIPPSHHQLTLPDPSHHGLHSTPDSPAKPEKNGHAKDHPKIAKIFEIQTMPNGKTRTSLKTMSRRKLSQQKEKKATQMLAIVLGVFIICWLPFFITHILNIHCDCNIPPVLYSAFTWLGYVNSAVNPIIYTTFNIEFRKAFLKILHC
Chain of 5-hydroxytryptamine receptor 2A (Homo sapiens) (P28223 whole entry, looked up): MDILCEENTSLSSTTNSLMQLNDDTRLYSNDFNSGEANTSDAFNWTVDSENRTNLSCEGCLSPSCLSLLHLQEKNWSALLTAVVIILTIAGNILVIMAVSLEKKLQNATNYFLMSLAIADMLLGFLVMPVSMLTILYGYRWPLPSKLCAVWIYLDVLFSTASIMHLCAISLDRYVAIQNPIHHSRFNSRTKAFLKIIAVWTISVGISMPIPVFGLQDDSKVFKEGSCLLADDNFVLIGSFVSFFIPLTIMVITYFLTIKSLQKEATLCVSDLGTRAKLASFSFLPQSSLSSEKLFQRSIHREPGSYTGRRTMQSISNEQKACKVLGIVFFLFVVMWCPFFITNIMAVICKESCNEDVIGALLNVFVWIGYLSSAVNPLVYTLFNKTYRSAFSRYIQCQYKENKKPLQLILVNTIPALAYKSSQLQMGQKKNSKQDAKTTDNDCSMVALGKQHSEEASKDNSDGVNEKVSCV

In the case of `CC(C)c1ccccc1C(C)C`, the Potency entry in assay [1], in assay [2], in [3], in [4], in assay [5] and in assay [6] was “inactive” throughout. For the same molecule, the Potency entry in assay [7], in [8], in assay [9], in assay [10], in [11] and in assay [12] was “inactive” throughout. The Potency entry in assay [13], in [14], in [15] and in assay [16] was “inactive” in each case.

For `CCOc1ccc(OCC)c(Cl)c1`, the Potency result in assay [1], in [2], in assay [3], in assay [4], in assay [5] and in [6] was “inactive” each time. In addition, the Potency result in assay [7], in [9], in assay [10], in [17], in assay [11] and in assay [18] was “inactive” throughout. For the same molecule, the Potency result in assay [12], in assay [13], in assay [14] and in [16] was “inactive” throughout.

Turning to `O=C(CCCN1CC=C(n2c(=O)[nH]c3ccccc32)CC1)c1ccc(F)cc1`, the Potency result in assay [1], in assay [2], in assay [3], in assay [4] and in assay [15] was “inactive” in each case. Further, the Potency in assay [16] is 0.0211 µM (active).

For the molecule `CCCOc1sc(C(=O)N2CCC(c3cc(CN)ccc3F)CC2)c(C)c1Br`, the Potency is 17.7 µM (active) in assay [1], 35.7 µM (active) in [3] and 50.4 µM (active) in [10]. Moreover, the Potency result in assay [2], in assay [19], in [20], in assay [9], in assay [17] and in [15] was “inactive” in each case.

For the molecule `CN(C)CCN(Cc1ccccc1)c1ccccn1`, the Potency result in assay [1], in assay [2], in assay [3], in [4], in assay [20] and in assay [5] was “inactive” in each case. In addition, the Potency result in [6], in [10], in assay [11], in assay [18], in assay [12] and in assay [13] was “inactive” throughout. Also, the Potency entry in assay [14], in assay [15] and in assay [16] was “inactive” in each case. Also, the Potency in assay [9] is 7.29 µM (active).

As to `CC(=O)Nc1ccc(OCCOCCOc2ccc(NC(C)=O)cc2)cc1`, the Potency result in assay [1], in [2], in assay [3], in assay [4], in assay [5] and in [6] was “inactive” throughout. Besides, the Potency entry in assay [9], in [10], in assay [17], in assay [11], in [18] and in assay [12] was “inactive” in each case. The Potency result in [13], in [14], in [15] and in assay [16] was “inactive” in each case.
